# Compounds with a hit are over-represented: about 12% of the library has one in this group of screens.
# L3MBTL1 block = blocks human L3MBTL1; AlphaScreen L3MBTL1–H3K9me1 peptide binding; Potency, µM (top dose mostly 57.1 µM), for the others: at the top dose activity, negative = inhibition, most hits filed as inhibitors; actives 0.66% (n = 230,000); further: on the % scale 0 is the no-effect control and ±100 the full control effect; nearly all actives have a fitted effect of over 60% in size
#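 L3MBTL1 (50 nM) pre-complexed 30 min with biotinylated H3(1-15)K9me1 peptide (75 nM), then compounds added for 30 min at room temperature; AlphaScreen streptavidin donor/nickel chelate acceptor beads (10 ug/mL final) read after 30 min dark incubation.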
# JMJD2A Tudor = inhibitors of human JMJD2A Tudor domain | O75164 | AlphaScreen JMJD2A-Tudor / H3K4me3 peptide binding | Potency, µM (doses to about 114 µM), for the others: top-dose activity change, negative = inhibition, usual class: inhibitors | actives 4.4% (n = 390,000); further: on the % scale 0 is the no-effect control and ±100 the full control effect; nearly all actives have a fitted effect of over 50% in size
# Sfp PPTase inh = blocks B. subtilis Sfp PPTase activity. Potency, µM, for the others: largest response in the series, negative = inhibition, most hits filed as inhibitors. AID 1490. Q9F4F7. Biochemical Sfp PPTase activity, qHTS. actives 3.5% (n = 310,000);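 further: the enzyme is Sfp with the accession as filed and its product quenches rhodamine fluorescence; 0% = enzyme reaction without inhibitor and -100% = no enzyme wells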
#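 After 15 min at room temperature with compound, 15 nM Sfp received 5 uM rhodamine-CoA plus 12.5 uM BHQ-2-ybbR (50 mM Hepes pH 7.6, 10 mM MgCl2). Rate came from the fluorescence difference over 30 min, ex 525/em 598 nm.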
# HP1b binding inh = blocks HP1-beta chromodomain binding to methylated histone tails; actives 0.56% (n = 390,000); AID 540317; Potency, µM (highest dose often 114 µM), without a hit: at the top dose activity change, negative = inhibition, hits mostly inhibitors; AlphaScreen HP1-beta / biotin-H3K9me3 peptide binding; further: nearly all actives have a fitted effect of over 70% in size
#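 AlphaScreen: HP1-beta (50 nM) preformed 30 min with biotin-H3(1-18)K9me3 peptide (50 nM) in PBS pH 7.4, 0.01% Tween-20. Compound added for 30 min at RT, then streptavidin donor/nickel chelate acceptor beads (10 ug/mL) for 30 min.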
# G9a inh = blocks human histone lysine methyltransferase G9a | AID 504332 | G9a H3K9 monomethylation, AlphaScreen, 2 h | Q96KQ7 | Potency, µM (titrated, usually from 102 µM), for inactives: top-dose activity, negative = inhibition, hits mostly inhibitors | actives 8.8% (n = 350,000); further: on the % scale 0 is the no-effect control and ±100 the full control effect; nearly all actives have a fitted effect of over 75% in size
#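 Chemiluminescent proximity detection of H3K9 monomethylation, read after 10 min bead incubation in the dark. Reaction: 20 nM G9a, 500 nM biotin-H3K9 peptide, 20 uM SAM cofactor, 2 h, room temperature, following 15 min enzyme-compound preincubation.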
# BAZ2B inh = BAZ2B (human) inhibition. Q9UIF8. AlphaScreen BAZ2B-H3K14Ac peptide displacement. Potency, µM (doses to about 114 µM), for the others: top-dose activity change, negative = inhibition, most hits filed as inhibitors. actives 4.4% (n = 360,000); further: on the % scale 0 is the no-effect control and ±100 the full control effect; nearly all actives have a fitted effect of over 60% in size
#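 Inhibition is scored as reduced AlphaScreen emission. The BAZ2B/b-H3(5-23)K14Ac complex (50 nM each) in PBS pH 7.4, 0.01% Tween-20 meets compound (up to 110 uM) for 30 min at RT before bead addition.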
# The depositor's hits bear a star; u = inconclusive; x = no result given; ! = not active in a repeat; [ ] = dose if it differs, or a comment. The call rests on the fitted dose curve; in most records, active means well fitted curve in the direction sought with a large enough effect; inconclusive means small, poorly fitted or top-dose-only effect, or another doubt; inactive means no such curve, though single readings can be large; an effect the other way counts as inactive or inconclusive. Potency means the concentration at half of the fitted maximal effect.
SMILES,L3MBTL1 block,JMJD2A Tudor,Sfp PPTase inh,HP1b binding inh,G9a inh,BAZ2B inh
O=C(c1ccco1)N(Cc1ccc(Cl)cc1)C1CCS(=O)(=O)C1 (centres undefined),x,-7%,19%,31%,x,-6%
O=C(Nc1ccccc1C(=O)N1CCCCCC1)c1ccc(Cl)cc1,x,0%,13%,38%,7%[59 µM],-5%
COc1ccc(CNC(=O)CSc2cccc3cccnc23)cc1,x,-18%,-5%,-14%,x,1%
COc1ccc(CNC(=O)c2ccc3c(=O)n(CCCN4CCCC4=O)c(=S)[nH]c3c2)cc1,x,-20%,11%,9%,15%[59 µM],-17%
CCOC(=O)c1c(N)n(-c2ccccc2CC)c2nc3ccccc3nc12,x,-12%,x,49%,-15%[59 µM],8%
CCOc1cc(CNc2ccc3c(c2)CCC3)ccc1O,x,79µM*,14%,-18%,8.9µM*,-37%
CCn1c(-c2ccccc2)c[nH]c1=S,-8%,8.9µM*,-23%,u,u,-38%
CC(=O)Nc1nc(-c2ccc(Cl)cc2)ns1,9%,-13%,-8%,22%,-16%,6%
CC1(C)CC(=O)C2=C(C1)Nc1cc3c(cc1C2c1ccc2c(c1)OCO2)OCO3 (centres undefined),x,u,-10%,5%,40µM*,u
COc1cc(CSc2ncc(CO)n2Cc2ccc(C)cc2)cc(OC)c1,x,u,x,-15%[57 µM],-33%[59 µM],u
O=C(NNc1ccc([N+](=O)[O-])cc1)c1ccccc1F,-4%,-26%,-8%,13%,35µM*,-38%
CCOC(=O)C1CCN(c2c(N3CCN(Cc4ccccc4)CC3)c(=O)c2=O)CC1,x,-9%,15%,54%,9%,-2%
C=CCS/C(N)=N\N=C\c1cc(Br)cc([N+](=O)[O-])c1O,-4%,-36%,11%,-9%,50µM*,u
CC(C)c1ccc(NC(=O)CC2Oc3ccccc3NC2=O)cc1 (centres undefined),x,-9%,3%,53%,8%,-15%
O=C(O)CC/C(=N\Nc1ccc([N+](=O)[O-])cc1S(=O)(=O)N1CCOCC1)c1cccs1,8%,-1%,u,39%,35µM*,-11%
O=C1Nc2ccccc2C1C(C[N+](=O)[O-])c1ccccn1 (centres undefined),x,-14%,-7%,49%,35µM*,u
CCC(C)(C)C(=O)O[C@@H]1C[C@H](C)C=C2C=C[C@H](C)[C@@H](CC[C@H]3C[C@@H](O)CC(=O)O3)[C@H]21,x,x,5%,x,15%[21.5 µM],x
Cc1noc(-c2ccc(CSCCC(=O)O)cc2)c1NC(=O)OC(C)c1ccccc1Cl (centres undefined),x,x,1%,x,x,x
O=C(Cc1coc2cc3c(cc12)CCC3)OCc1cc(=O)n2c(n1)sc1ccccc12,x,u,40µM*,u,-35%[12.7 µM],50µM*
COc1cc2[nH]c(=S)nc(NCc3ccc(Cl)cc3)c2cc1OC,x,-21%,u,76%,-28%[2.33 µM],-21%
O=[N+]([O-])c1ccc(N2CCN(CCO)CC2)c2ncccc12,5%,-6%,-14%,26%,-8%[59 µM],0%
Cc1cccc(C(=O)Nc2nnc(Cc3ccccc3)s2)c1,-2%,-11%,27%,40%,10%,12%
CC(C)N1CC(COc2ccc(Cl)cc2Cl)OC1=O (centres undefined),x,-2%,9%,22%,55%,2%
CCN(C(=O)C1CCC(CNS(=O)(=O)c2cccc3nsnc23)CC1)c1cccc(C)c1 (centres undefined),x,-28%,x,1%,u,-35%
O=C(O)c1cccc(N/N=C/c2cccnc2)c1,x,-17%,23%,18%,28µM*,-13%
SMILES,L3MBTL1 block,JMJD2A Tudor,Sfp PPTase inh,HP1b binding inh,G9a inh,BAZ2B inh
CN1CCc2c(sc(NC(=O)c3ccc([N+](=O)[O-])o3)c2C(N)=O)C1,x,u,-30%,-30%,35µM*,35µM*
COc1ccccc1NC(=O)N1CCCC1,-11%,-6%,10%,24%,-4%,3%
CCN(CC)C(=O)CSc1nnc2nnc3cc(OC)ccc3n12,-6%,-18%,2%,11%,35µM*,-16%
c1cncc(-c2nc(-c3ccc4c(c3)OCO4)cs2)c1,1%,-28%,6%,20%,16%[59 µM],-8%
COc1ccc(CNc2nc(=S)[nH]c3cc(OC)c(OC)cc23)cc1,x,u,-15%,28%,10µM*,u
Cc1ccc2c(c1)c1c(n2CC(O)Cn2nc(C)c(Br)c2C)CCCC1 (centres undefined),x,u,19%,-18%,5%[12.7 µM],u
COc1ccccc1Nc1nc(NCC2CCCO2)c2ccccc2n1 (centres undefined),-5%,50µM*,-2%,21%,47%,-27%
COc1cccc(C2=NOC(C(=O)Nc3cc(C)nn3-c3ccccc3)C2)c1OC (centres undefined),-11%,6%,u,17%,45µM*,10%
CCCC(=O)NC(c1cccs1)c1cc(Cl)c2cccnc2c1O (centres undefined),-6%,-17%,-1%,45%,1%,-4%
COc1cccc(C(=O)Nc2ccc(NC(C)=O)cc2)c1,x,-18%,15%,16%,20%[12.7 µM],4%
O=C(NCc1ccc(F)cc1)c1c2c(nc3ccccc13)CCN(Cc1ccccc1)C2,-15%,7%,3%,28%,45µM*,8%
CCCCCCCCCCCCCCCC(=O)OCC(COC(=O)CCCCCCCCCCCCCCC)OC(=O)CCCCCCCCCCCCCCC,x,x,5%,x,-22%[12.7 µM],x
CCOc1ccc(NC(=O)c2ccc3c(SCC(=O)O)c4c(nc3c2)CCCC4)cc1,2%,-9%,24%,20%,-9%,-21%
NS(=O)(=O)c1ccc(CCNC(=O)c2coc3ccccc3c2=O)cc1,x,-8%,1%,0%,17%,-3%
COc1ccccc1NC(=S)NNC(=O)c1ccc(Cl)cc1Cl,12%,-18%,14%,14%,20µM*,9%
COc1cccc(-n2c(Cn3nc(C(F)(F)F)cc3C)n[nH]c2=S)c1,2%,56µM*,-4%,34%,8.9µM*,-16%
CC(C)(C=O)C1=CC(=O)c2ccccc2C1=O,-11%,25µM*,6.3µM*,5µM*,1.8µM*,50µM*
c1ccc(CNc2nc(NCc3ccccc3)c3ccccc3n2)cc1,-12%,-34%,14µM*,3%,u,u
Cc1nc2c(C(=O)NCc3ccccc3Cl)c[nH]n2c(=O)c1Cl,0%,-14%,-8%,22%,16µM*,5%
C/C=C\C(=O)Nc1cccc(C2=NOC3(C2)C[C@H](C(N)=O)N(C(=O)/C=C/CC)C3)c1 (some centres undefined),x,-17%,3%,18%,10%[59 µM],4%
CCn1c(O)c(/C=N/n2cnnc2)sc1=S,-3%,56µM*,45µM*,-21%,18µM*,u
